# “And” between values parts separate entries of the source, which are not always exact repeats. Equal values may be shown once. Inconclusive results are not listed. For some of these results: Entries with a potency or affinity are not part of this list. The source made the active and inactive calls.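 The calls were made as follows, unless noted: active = at least 20% inhibition of 6-phosphogluconate dehydrogenase activity; inactive = the rest.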
# Legend:
# [1] = polyglutamine-triggered caspase-3 activation inhibitors, cell-based (AID 1583); details: polyglutamine-induced caspase-3 activation, cell assay; stronger effect = higher value;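 tested at 10 µM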
# [2] = suppressors of polyQ aggregation in yeast, 75Q-TubU reporter (AID 1593); details: Yeast 75Q polyglutamine aggregation reporter
# [3] = rescue of polyQ-huntingtin neuronal dysfunction in worms, whole organism, C. elegans mechanosensory neurons, N-terminal huntingtin (AID 1599); details: touch response, stronger effect = higher value
# [4] = inhibitors of mitochondrial cytochrome c release, biochemical, purified mitochondria (AID 1603); details: stronger effect = lower value;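 also: mouse liver mitochondria challenged with calcium chloride; signal normalized to the plate average as 100%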
# [5] = inhibitors of polyQ protein aggregation (AID 1604); details: polyglutamine-induced protein aggregation inhibition assay; stronger effect = higher value; tested at 2.5 µM
# [6] = enhancers of glutamate uptake in motor neurons, MN-1 cell line (AID 1612); details: MN-1 motor neuron cells, stronger effect = higher value;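 also: tested at 1 µM final; 0% = mean of DMSO vehicle wells on each plate; positive means more glutamate uptake than control and negative means less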
# [7] = suppressors of polyglutamine aggregation in yeast, 75Q-TubH (AID 1616); details: S. cerevisiae 75Q-TubH polyglutamine aggregation suppression; stronger effect = higher value
# [8] = target: 6-phosphogluconate dehydrogenase, decarboxylating (Homo sapiens) (UniProt P52209); test: 6PGD enzyme inhibitors, primary screen, biochemical, human, recombinant enzyme, NADPH absorbance (AID 1159550); details: recombinant 6PGD, NADPH absorbance 341 nm; at 10 µM; stronger effect = higher value
# Chain of 6-phosphogluconate dehydrogenase, decarboxylating (Homo sapiens) (P52209 whole entry, looked up): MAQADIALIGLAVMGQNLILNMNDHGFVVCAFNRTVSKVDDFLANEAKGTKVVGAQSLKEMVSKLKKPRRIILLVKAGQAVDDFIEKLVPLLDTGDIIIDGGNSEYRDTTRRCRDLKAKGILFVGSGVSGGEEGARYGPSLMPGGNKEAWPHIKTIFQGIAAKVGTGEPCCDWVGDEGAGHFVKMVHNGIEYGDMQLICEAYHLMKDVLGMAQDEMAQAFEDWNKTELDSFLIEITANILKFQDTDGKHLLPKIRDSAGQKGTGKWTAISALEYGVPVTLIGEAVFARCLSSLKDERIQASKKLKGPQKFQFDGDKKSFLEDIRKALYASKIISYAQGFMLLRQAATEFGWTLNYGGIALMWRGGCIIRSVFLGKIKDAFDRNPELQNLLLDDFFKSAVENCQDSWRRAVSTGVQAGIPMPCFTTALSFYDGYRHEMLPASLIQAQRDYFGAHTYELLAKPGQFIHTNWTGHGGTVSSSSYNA
# [9] = differential killing of epithelial or mesenchymal cells, primary screen, imaging, PC-3E GFP, TEM4-18 mCherry, co-culture (AID 1345086;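 active = compounds killing one labelled cell type while sparing the other, by normalised counts and ratio limits, not self-fluorescent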;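 as to all read-outs here: cells exposed to compound for 72 h before imaging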;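 as to red/green cell ratio (normalised): normalised mesenchymal count divided by normalised epithelial count so high means epithelial killing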); details: imaging cell counts, at 1 µM; for red/green cell ratio (normalised): actives lie on both sides, counts scaled to control wells, 1 = unselective
# [10] = target: Mitogen-activated protein kinase 7 (Homo sapiens) (UniProt Q13164); test: ERK5 transactivation activators in reporter cells, primary screen, cell-based, HTS (AID 1508626;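 active = luciferase signal above three times the same-plate solvent-only control wells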;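 also: luciferase driven by Gal4-ERK5 fusion binding five Gal4 sites before minimal TATA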); details: HeLa Gal4-ERK5 transactivation, 18 h, at 5 µM, stronger effect = higher value
# Chain of Mitogen-activated protein kinase 7 (Homo sapiens) (Q13164 whole entry, looked up, the tested form may be a part): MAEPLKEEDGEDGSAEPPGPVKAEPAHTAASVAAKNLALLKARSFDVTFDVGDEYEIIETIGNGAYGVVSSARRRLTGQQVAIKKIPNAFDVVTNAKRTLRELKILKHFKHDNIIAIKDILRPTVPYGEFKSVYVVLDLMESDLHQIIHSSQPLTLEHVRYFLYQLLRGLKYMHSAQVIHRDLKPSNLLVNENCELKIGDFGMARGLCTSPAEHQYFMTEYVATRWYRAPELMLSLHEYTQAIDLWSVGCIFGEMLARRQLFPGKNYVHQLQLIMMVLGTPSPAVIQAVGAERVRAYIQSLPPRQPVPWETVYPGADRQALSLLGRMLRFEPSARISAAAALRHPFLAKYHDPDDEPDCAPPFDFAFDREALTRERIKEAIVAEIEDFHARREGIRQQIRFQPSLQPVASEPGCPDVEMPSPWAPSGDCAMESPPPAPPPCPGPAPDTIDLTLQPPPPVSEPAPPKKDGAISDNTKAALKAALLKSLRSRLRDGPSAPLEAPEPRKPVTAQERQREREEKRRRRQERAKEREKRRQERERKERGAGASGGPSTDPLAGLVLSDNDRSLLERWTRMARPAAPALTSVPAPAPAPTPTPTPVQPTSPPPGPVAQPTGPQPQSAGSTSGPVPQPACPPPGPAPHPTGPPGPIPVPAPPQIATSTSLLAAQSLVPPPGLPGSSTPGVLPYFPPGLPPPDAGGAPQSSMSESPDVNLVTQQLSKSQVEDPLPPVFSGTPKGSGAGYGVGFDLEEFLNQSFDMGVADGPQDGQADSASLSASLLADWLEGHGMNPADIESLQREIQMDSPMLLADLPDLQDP
# [11] = sensitizers of A549 cells to miR-34 induction, primary screen, imaging, A549 dox-inducible miR-34, nuclei and caspase counts (AID 1347080;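 active = compounds whose cell count with miR-34 switched on is under 0.7 times the count with it off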); details: A549 miR-34 inducible, Hoechst nuclei count, 48 h
# [12] = target: NAD(+) hydrolase SARM1 (Homo sapiens) (UniProt Q6SZW1); test: SARM1 TIR NADase inhibitors, cell lysate, NAD-Glo luminescence (AID 1508614;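 active = compound whose remaining NAD level is above about 45 nM, limit read from the data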;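 also: higher remaining NAD means stronger inhibition of SARM1 NADase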); details: SAM-TIR HEK293T lysate NADase, at 1 µM, stronger effect = higher value
# Chain of NAD(+) hydrolase SARM1 (Homo sapiens) (Q6SZW1 whole entry, looked up): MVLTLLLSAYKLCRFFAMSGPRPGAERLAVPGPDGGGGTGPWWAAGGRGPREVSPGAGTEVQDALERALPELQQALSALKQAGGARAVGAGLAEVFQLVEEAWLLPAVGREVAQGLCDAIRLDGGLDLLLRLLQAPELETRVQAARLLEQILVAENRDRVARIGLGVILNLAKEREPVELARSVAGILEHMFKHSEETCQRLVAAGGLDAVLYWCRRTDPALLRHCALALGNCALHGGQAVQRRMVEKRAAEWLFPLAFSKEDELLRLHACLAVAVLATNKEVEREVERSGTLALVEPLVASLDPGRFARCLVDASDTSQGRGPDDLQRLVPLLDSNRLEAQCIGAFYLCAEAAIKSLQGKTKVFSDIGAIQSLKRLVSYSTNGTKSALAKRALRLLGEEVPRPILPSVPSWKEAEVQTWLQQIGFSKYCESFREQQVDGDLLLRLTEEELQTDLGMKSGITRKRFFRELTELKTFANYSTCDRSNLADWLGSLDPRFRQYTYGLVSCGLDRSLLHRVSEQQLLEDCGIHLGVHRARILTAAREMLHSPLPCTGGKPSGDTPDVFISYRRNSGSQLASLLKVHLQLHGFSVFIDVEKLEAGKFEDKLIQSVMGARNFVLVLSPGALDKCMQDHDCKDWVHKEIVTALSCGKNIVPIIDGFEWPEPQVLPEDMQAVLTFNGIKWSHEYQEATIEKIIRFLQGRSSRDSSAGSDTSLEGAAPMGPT
# [13] = viability rescue of complex I mutant cybrids, primary screen, cell-based, galactose medium, ATP luminescence (AID 1645843;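 active = z-score of at least 1.8 in each of two replicates, scored against plate mean and spread of sample wells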;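 also: positive z means more ATP and so rescue of galactose-driven cybrid death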); details: complex I mutant cybrid cells, 72 h, stronger effect = higher value
# [14] = liver-stage malaria parasite growth inhibition, primary screen, cell-based, HepG2, luciferase luminescence, HepG2 viability (AID 624349; in the data active = parasite load remaining mostly below about 12%, no sharp cut-off; inactive = mostly above about 10%;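 also: 100% = mean of DMSO negative control wells on the same plate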); details: P. berghei liver stage in HepG2, luciferase luminescence, concentration not given here; parasite load remaining: stronger effect = lower value; viability: measured here: HepG2 viability without parasites
# [15] = growth inhibition of DIPG glioma cells, dose response, cell-based, JHH-DIPG-1, MIPE4.0, CellTiter-Glo, qHTS (AID 1347062; cut-off not given, nearly all actives have AC50 up to about 27 µM;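 as to AC50: cells exposed to compound for two days before readout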); details: JHH-DIPG-1 viability, CellTiter-Glo ATP luminescence
# [16] = growth inhibition of DIPG glioma cells, dose response, cell-based, SU-DIPG-IV, MIPE4.0, CellTiter-Glo, qHTS (AID 1347063; cut-off not given, nearly all actives have AC50 up to about 30 µM;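 also: compound exposure lasted 48 hours before the viability readout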); details: SU-DIPG-IV viability, CellTiter-Glo ATP luminescence
# [17] = JHH-DIPG-1 glioma cell viability, MIPE5.0 library, CellTiter-Glo luminescence, qHTS (AID 1347067; cut-off not given, nearly all actives have AC50 up to about 26 µM;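 also: cells exposed to compound for 48 hours before readout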); details: JHH-DIPG-1 glioma viability, CellTiter-Glo ATP luminescence
# [18] = survival rescue of mitochondrial mutant cells in low glucose, primary screen, MELAS cybrids, Rieske KO mouse fibroblasts, CellTiter-Glo (AID 1508586;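 active = mean z-score across replicates of 1.96 or higher in either the MELAS or the Rieske mutant cell line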;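 also: z relative to plate mean and SD of compound and empty wells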)
# [19] = growth inhibition of DIPG glioma cells, dose response, cell-based, SU-DIPG-XIII, MIPE4.0, CellTiter-Glo, qHTS (AID 1347061; cut-off not given, nearly all actives have AC50 up to about 37 µM;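 also: cells exposed to compound for 48 hours before readout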); details: SU-DIPG-XIII viability, CellTiter-Glo ATP luminescence
# [20] = measured here: epithelial PC-3E GFP cell survival
# [21] = measured here: mesenchymal TEM4-18 mCherry cell survival
# [22] = stronger effect = lower value, cell number ratio, induced over uninduced
# [23] = measured here: relative caspase fold change +Dox/-Dox
# [24] = measured here: total cells with miR-34 induction, stronger effect = lower value
# [25] = measured here: total cells without miR-34 induction
# [26] = MELAS cybrid survival, CellTiter-Glo 48 h, stronger effect = higher value
# [27] = Rieske KO mouse fibroblast survival, CellTiter-Glo 72 h
structure (smiles),measurement,setting,value
CC(=O)c1c(O)c(C)c(O)c2c1OC1=CC(=O)C(C(C)=O)C(=O)C12C (centres undefined),inhibition,[1],59.1%
same,score,[2],0.79
same,rescue above control,[3],1.6
same,cytochrome c release ratio,[4],0.98
same,inhibition of aggregation,[5],-17%
same,glutamate uptake change,[6],-5.26%
same,aggregation suppression score,[7],0.354
same,inhibition,[8],-11.1% (inactive)
same,red/green cell ratio (normalised),[9],0.89 (inactive)
same,normalised cell number,[9]; [20],1.06
same,normalised cell number,[9]; [21],0.94
same,luciferase signal,[10],80 AU (inactive)
CCCC(=O)Nc1ncnc2c1ncn2[C@@H]1O[C@@H]2COP(=O)(O)O[C@H]2[C@H]1OC(=O)CCC,inhibition,[8],10.5% (inactive)
same,fold change,[11]; [22],1.04 (inactive) and 0.902 (inactive)
same,fold change,[11]; [23],0.758 and 0.739
same,cell count,[11]; [24],5610 and 9020
same,cell count,[11]; [25],5380 and 10000
same,remaining NAD,[12],10 nM (inactive)
same,luciferase signal,[10],68 AU (inactive)
same,z-score,[13],0.335 (inactive)
COC1=CC(=O)C=C(OC)C1=O,parasite load remaining,[14],122% (inactive)
same,viability,[14],94.3%
same,inhibition,[8],1.73% (inactive)
same,red/green cell ratio (normalised),[9],0.91 (inactive)
same,normalised cell number,[9]; [20],0.92
same,normalised cell number,[9]; [21],0.84
same,luciferase signal,[10],112 AU (inactive)
CON,inhibition,[1],-5.62%
same,score,[2],1.4
same,rescue above control,[3],-6.41
same,cytochrome c release ratio,[4],0.58
same,inhibition of aggregation,[5],-9.7%
same,glutamate uptake change,[6],19.3%
same,aggregation suppression score,[7],1.29
same,inhibition,[8],3.11% (inactive)
same,red/green cell ratio (normalised),[9],1.03 (inactive)
same,normalised cell number,[9]; [20],1.15
same,normalised cell number,[9]; [21],1.18
same,luciferase signal,[10],124 AU (inactive)
CC(=O)N[C@@H]1[C@@H](O)[C@H](O)[C@@H](CO)O[C@H]1O,inhibition,[1],0.38%
same,score,[2],1.2
same,rescue above control,[3],2.33
same,cytochrome c release ratio,[4],0.85
same,inhibition of aggregation,[5],91.6%
same,glutamate uptake change,[6],-1.05%
same,aggregation suppression score,[7],1.62
same,parasite load remaining,[14],72.2% (inactive)
same,viability,[14],78.3%
same,inhibition,[8],-7.13% (inactive)
same,red/green cell ratio (normalised),[9],0.98 (inactive)
same,normalised cell number,[9]; [20],1
same,normalised cell number,[9]; [21],0.98
same,luciferase signal,[10],64 AU (inactive)
NC(=O)c1cccc(N)c1,inhibition,[1],-48.2%
same,score,[2],1.17
same,rescue above control,[3],-8.42
same,cytochrome c release ratio,[4],1.08
same,inhibition of aggregation,[5],86.1%
same,glutamate uptake change,[6],20.1%
same,aggregation suppression score,[7],1.37
same,inhibition,[8],10.1% (inactive)
same,outcome,[15],inactive
same,outcome,[16],inactive
same,outcome,[17],inactive
same,z-score,[18]; [26],-0.453 (inactive) and -0.332 (inactive)
same,z-score,[18]; [27],0.178 and -0.721
same,luciferase signal,[10],104 AU (inactive)
same,z-score,[13],0.345 (inactive) and 1.35 (inactive)
CC(CCc1ccc(O)cc1)NCCc1ccc(O)c(O)c1 (centres undefined),parasite load remaining,[14],118% (inactive) and 72.9% (inactive) and 42.2% (inactive)
same,viability,[14],109% and 73.6% and 115%
same,inhibition,[8],1.78% (inactive)
same,outcome,[19],inactive
same,outcome,[15],inactive
same,outcome,[16],inactive
same,z-score,[18]; [26],0.557 (inactive) and -0.473 (inactive)
same,z-score,[18]; [27],-0.00496 and 0.199
same,remaining NAD,[12],10 nM (inactive)
same,luciferase signal,[10],56 AU (inactive)
same,z-score,[13],-1.02 (inactive) and -0.96 (inactive) and -2.02 (inactive)
O=C1c2ccc(O)c(O)c2C(=O)c2c(O)ccc(O)c21,inhibition,[1],-8.08%
same,score,[2],1.47
same,cytochrome c release ratio,[4],0.18
same,inhibition of aggregation,[5],38.2%
same,glutamate uptake change,[6],32%
same,aggregation suppression score,[7],0.505
same,inhibition,[8],4.26% (inactive)
same,red/green cell ratio (normalised),[9],1.12 (inactive)
same,normalised cell number,[9]; [20],0.82
same,normalised cell number,[9]; [21],0.92
same,luciferase signal,[10],76 AU (inactive)
O=C(O)c1cc([N+](=O)[O-])ccc1NCCCc1ccccc1,inhibition,[1],58.5%
same,score,[2],0.73
same,rescue above control,[3],1.37
same,cytochrome c release ratio,[4],0.78
same,inhibition of aggregation,[5],4.16%
same,glutamate uptake change,[6],5.28%
same,aggregation suppression score,[7],0.265
same,inhibition,[8],11.2% (inactive)
same,fold change,[11]; [22],1.03 (inactive) and 0.858 (inactive) and 0.935 (inactive)
same,fold change,[11]; [23],1.22 and 0.934 and 0.883
same,cell count,[11]; [24],10800 and 5570 and 8160
same,cell count,[11]; [25],10500 and 6480 and 8730
same,z-score,[13],0.305 (inactive) and -0.425 (inactive)
CC(=O)Oc1ccc(O)cc1,inhibition,[8],4.32% (inactive)
same,red/green cell ratio (normalised),[9],1.07 (inactive) and 1.15 (inactive)
same,normalised cell number,[9]; [20],1.01 and 1.05
same,normalised cell number,[9]; [21],1.08 and 1.21
same,luciferase signal,[10],88 AU (inactive)
C[C@@H]1[C@H](O)[C@@H](C)/C=C/C=C/C=C/C=C/C=C/C=C/C=C/[C@H](O[C@@H]2O[C@H](C)[C@@H](O)[C@H](N)[C@@H]2O)C[C@@H]2O[C@](O)(C[C@@H](O)C[C@@H](O)[C@H](O)CC[C@@H](O)C[C@@H](O)CC(=O)O[C@H]1C)C[C@H](O)[C@H]2C(=O)O,parasite load remaining,[14],70.3% (inactive)
same,viability,[14],129%
same,inhibition,[8],-10.9% (inactive)
same,AC50,[19],0.833 µM (active)
same,AC50,[15],1.32 µM (active)
same,AC50,[16],6.62 µM (active)
same,outcome,[17],inactive
same,fold change,[11]; [22],0.894 (inactive)
same,fold change,[11]; [23],1.05
same,cell count,[11]; [24],7670
same,cell count,[11]; [25],8570
same,z-score,[18]; [26],-0.838 (inactive)
same,z-score,[18]; [27],-0.728
same,remaining NAD,[12],10 nM (inactive)
same,luciferase signal,[10],92 AU (inactive)
COc1cccc(OC)c1OCCNCC1COc2ccccc2O1 (centres undefined),inhibition,[8],18.8% (inactive)
same,fold change,[11]; [22],0.967 (inactive) and 0.92 (inactive)
same,fold change,[11]; [23],1.13 and 0.877
same,cell count,[11]; [24],8030 and 7680
same,cell count,[11]; [25],8310 and 8340
same,z-score,[13],-0.59 (inactive) and -0.815 (inactive)
O=C1c2c(O)cccc2[C@H]([C@@H]2O[C@H](CO)[C@@H](O)[C@H](O)[C@H]2O)c2cc(CO)cc(O)c21,inhibition,[8],-1.53% (inactive)
same,outcome,[19],inactive
same,outcome,[15],inactive
same,remaining NAD,[12],10 nM (inactive)
same,luciferase signal,[10],44 AU (inactive)
COc1ccc([C@@H]2CC(=O)c3c(O)cc(O[C@@H]4O[C@H](CO[C@@H]5O[C@@H](C)[C@H](O)[C@@H](O)[C@H]5O)[C@@H](O)[C@H](O)[C@H]4O)cc3O2)cc1O,parasite load remaining,[14],169% (inactive)
same,viability,[14],116%
same,inhibition,[8],1.33% (inactive)
same,AC50,[19],14.8 µM (active)
same,outcome,[16],inactive
same,outcome,[17],inactive
same,fold change,[11]; [22],0.851 (inactive)
same,fold change,[11]; [23],2.5
same,cell count,[11]; [24],8600
same,cell count,[11]; [25],10100
same,z-score,[18]; [26],-0.52 (inactive)
same,z-score,[18]; [27],-0.165
same,luciferase signal,[10],88 AU (inactive)
CC(C)(S)[C@@H](N)C(=O)O,inhibition,[8],5.83% (inactive)
same,outcome,[19],inactive
same,outcome,[15],inactive
same,outcome,[16],inactive
same,outcome,[17],inactive
same,remaining NAD,[12],10 nM (inactive)
same,luciferase signal,[10],48 AU (inactive)
